The source made the active and inactive calls. How the source made its calls: active means hit-call score of the fitted dose curve at least 0.9, where 1 is the maximum; inactive means score below 0.9.
Experiment: APR_HepG2_CellCycleArrest_72hr: Apredica 72-hour HepG2 Assay for Cell Cycle Arrest (AID 2282914)
Conditions: high-content imaging, actives raise or lower the signal
Protocol: APR_HepG2_72hr is a cell-based, multiplexed-readout assay that uses HepG2, a human liver cell line, with measurements taken at 72 hours after chemical dosing in a 384-well plate.APR_HepG2_CellCycleArrest_72hr is one of 10 assay component(s) measured or calculated from the APR_HepG2_72hr assay. It is designed to make measurements of cell phenotype, a form of morphology reporter, as detected with fluorescence intensity signals by HCS Fluorescent Imaging technology.Data from the assay component APR_HepG2_CellCycleArrest_72hr was analyzed into 1 assay endpoint. This assay endpoint, APR_HepG2_CellCycleArrest_72hr, was analyzed with bidirectional fitting relative to DMSO as the negative control and baseline of activity. Using a type of morphology reporter, measures of all nuclear dna for gain or loss-of-signal activity can be used to understand the signaling at the pathway-level as they relate to the gene . Furthermore, this assay endpoint can be referred to as a primary readout, because this assay has produced multiple assay endpoints where this one serves a signaling function. To generalize the intended target to other relatable targets, this assay endpoint is annotated to the cell cycle intended target family, where the subfamily is arrest.
Cells were treated with dimethyl sulfoxide (DMSO) as a solvent control at a final concentration of 0.5% v/v or with compounds in DMSO with a resulting final DMSO concentration of 0.5% v/v. Compound treatment was done at concentrations of 0.39, 0.78, 1.56, 3.12, 6.24, 12.5, 25, 50, 100, and 200 uM in duplicate on each plate. Cells were treated with compounds for 1, 24, or 72 hr. Carbonyl […] m-chloro-phenylhydrazone (CCCP) and taxol were used as positive controls for mitochondrial function and cytoskeletal stability, respectively; DMSO served as the negative control for this experiment. Cells were fixed by the direct addition of 50 uL formaldehyde in Hank's Balanced Salt Solution (HBSS) to a final concentration of 3.7%. After incubation in the fixation medium for 30 min at room temperature (293-298 K), cells were rinsed twice with HBSS and treated with cell permeabilization buffer (16 uL of 0.5% Triton X-100) for 10 min at room temperature (293-298 K) before labeling. For mitochondrial membrane potential and mitochondrial measurements, pre-fixed cells were incubated with 50 uL of MitoTracker Red CMXRos (Invitrogen) at a concentration of 250 nM for 30 min before fixation. In the remaining cases, post-fixed cells were labeled by incubation with a multiplexed mixture of primary antibodies in HBSS for 60 min at room temperature (293-298 K) to detect immunoreactivity of c-Jun (1:500), phospho-histone H3 (1:100), phospho-histone H2A.x (1:200), p53 (1:400), alpha-tubulin (1:200) and Hoechst 33342 (2 ug/mL). Cells were labeled for multiplexed imaging on two separate plates: a) Hoechst 33342, MitoTracker Red, phospho-histone H3, and alpha-tubulin, and b) Hoechst 33342, phospho-histone H2A.x, and c-Jun. A final rinse with HBSS (50 uL) was performed before analysis. The primary and secondary antibodies for the proteins were phospho-histone H3 (rabbit anti-phospho-histone H3 and FITC-donkey anti-rabbit IgG), phospho-histone H2A.x (mouse anti-phospho-histone H2A.x and FITC-donkey anti-mouse IgG), c-Jun (rabbit anti-phospho-c-Jun and Cy3-donkey anti-rabbit IgG), p53 (sheep anti-p53 and Cy5-donkey anti-sheep IgG), alpha-tubulin (mouse anti-alpha-tubulin and Cy5-donkey anti-mouse IgG). These antibodies are available as the CellCiphr HepG2 assay kit (Millipore).Digital images of each well were captured using a Cellomics ArrayScan VTI (Thermo Scientific Cellomics) (0.8 NA objective, 0.63x optical coupler, and XF-93 filter set) at 20x magnification. The images were acquired using the autofocus feature of the ArrayScan instrument, which entails the following steps. First, the camera focuses on channel 1 (Hoechst 33342), where nuclei are identified. Second, a Z offset of 1 um is used for capturing mitochondria (MitoTracker Red). […]

Row | Compound | outcome | AC50
1 | CCCCc1ccc2c(n1)[C@@H](c1ccc(OC)cc1C[C@H](C)C(=O)O)[C@H](C(=O)O)[C@H]2c1ccc2c(c1)OCO2 | inactive | –
2 | c1cc(-c2ccncc2)ccn1 | inactive | –
3 | CCOC(=O)CCC(=O)OCC | inactive | –
4 | CN1CCCC1=O | inactive | –
5 | Cc1ccc(C)c(O)c1C | – | 12 µM (active)
6 | CC(C)(C)c1cc(O)c(C(C)(C)C)cc1O | – | 51.3 µM (active)
7 | Cc1ccc(Cl)cc1 | inactive | –
8 | Nc1nc(N)c2nc(CNc3ccc(C(=O)N[C@@H](CCC(=O)O)C(=O)O)cc3)cnc2n1 | inactive | –
9 | Cc1ccccc1Cl | inactive | –
10 | Cc1cc(=O)[nH]c(=S)[nH]1 | inactive | –
11 | CC1=C(/C=C/C(C)=C/C=C/C(C)=C/CO)C(C)(C)CCC1 | – | 56.3 µM (active)
12 | Cc1nc(C)nc(N2C[C@@H](C)N(c3ccnc([C@@H](C)O)n3)[C@@H](C)C2)n1 | inactive | –
13 | COc1ccc2c(c1)c(CC(=O)O)c(C)n2C(=O)c1ccc(Cl)cc1 | – | 100 µM (active)
14 | CCCCOC(=O)CCCCCCCCC(=O)OCCCC | inactive | –
15 | CNCc1cc(F)ccc1Oc1ccc(Cl)c(Cl)c1 | inactive | –
16 | Nc1ccccc1N | – | 5.63 µM (active)
17 | COc1ccc(S(=O)(=O)N2C(=O)[C@@](c3ccccc3OC)(N3C[C@H](O)C[C@H]3C(=O)N(C)C)c3cc(Cl)ccc32)c(OC)c1 | inactive | –
18 | Cc1ccc2ncccc2c1 | inactive | –
19 | CC(=O)Oc1ccccc1C(=O)O | inactive | –
20 | C[C@]12C=CC(=O)C=C1CC[C@@H]1[C@@H]2C(=O)C[C@@]2(C)[C@H]1CC[C@]2(O)C(=O)CO | inactive | –

Row | Compound | outcome | AC50
21 | COc1cc(-c2nc(NC(=O)c3cc4cc(C)cc(C)c4n3CC(=O)O)sc2CCC2CCCCC2)c(OC)cc1Cl | – | 23.4 µM (active)
22 | NS(=O)(=O)c1cc2c(cc1Cl)NCNS2(=O)=O | inactive | –
23 | FC(F)(F)C(F)(F)C(F)(F)C(F)(F)C(F)(F)C(F)(F)CCI | inactive | –
24 | CN[C@H]1CC[C@@H](c2ccc(Cl)c(Cl)c2)c2ccc(S(N)(=O)=O)cc21 | inactive | –
25 | OC[C@@H](O)[C@@H](O)[C@H](O)[C@H](O)CO | inactive | –
26 | CCCCCCCCCCC | inactive | –
27 | Nc1ccc(S(=O)(=O)c2ccc(N)cc2)cc1 | inactive | –
28 | CN1CCN(Cc2cc(-c3ccc4[nH]c(=O)oc4c3)co2)[C@@H](c2ccc(F)cc2)C1 | – | 83.5 µM (active)
29 | CCCCCCCCCCCCCCCCCC(=O)O | inactive | –
30 | O=C(O)Cc1ccccc1Nc1c(Cl)cccc1Cl | inactive | –
31 | CCCCCCCC=O | inactive | –
32 | CCCCC(CC)COC(=O)CC(C(=O)OCC(CC)CCCC)S(=O)(=O)O (stereo not given) | inactive | –
33 | COC(=O)c1ccc(O)cc1 | inactive | –
34 | C1CCC(SSC2CCCCC2)CC1 | – | 62 µM (active)
35 | CC(CO)OC(C)CO (stereo not given) (tested in a mixture with another compound) | inactive | –
36 | Clc1cc(Cl)c(Cl)cc1Cl | inactive | –
37 | O=C(N[C@@H](Cc1ccccc1)[C@@H](O)C(=O)N1C[C@@H](O)[C@@H](O)C1)c1cc2cc(Cl)ccc2[nH]1 | – | 91.7 µM (active)
38 | CC(=O)OCCOCCOCCOC(C)=O | inactive | –
39 | CC=Cc1ccc(O)c(OC)c1 | inactive | –
40 | CCCCCCOCCO | inactive | –
